Source: PubChem BioAssay (National Center for Advancing Translational Sciences (NCATS))
Rab9 prom act: qHTS Assay for Rab9 Promoter Activators; Huh7 Rab9 promoter-luciferase reporter, luminescence, 24 h; Potency, µM (titrated, usually from 9.22 µM), inactives show at the top dose activation, negative = inhibition, most hits filed as activators; 320,000 compounds, 2.8% hits; AID 485297, 2010; also: % of control where 0% means no effect; nearly all actives have a fitted effect of over 60% in size
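Cell-based reporter: Huh7 stable for Rab9 promoter-driven luciferase, plated in reduced-serum medium with 10% FBS at 1500 cells/well, compound-treated 24 h at 37 °C, luminescence read after 10 min reagent.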
NPC1 prom act: qHTS Assay for NPC1 Promoter Activators. Potency, µM (doses to about 9.22 µM), for the others: at the top dose activation, hits mostly activators. 320,000 compounds, 2.4% hits. Huh7 NPC1 promoter luciferase reporter, 24 h; also: % of control where 0% means no effect; nearly all actives have a fitted effect of over 60% in size
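Compounds in DMSO were transferred onto Huh7 NPC1-luciferase reporter cells pre-incubated 2 h; after 24 h at 37 °C, Amplite reagent was dispensed and luminescence recorded 10 min later.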
ELG1 genotoxic: qHTS screen for small molecules that induce genotoxicity in human embryonic kidney (HEK293T) cells expressing luciferase-tagged ELG1; HEK293T ELG1-luciferase reporter, luminescence, 16 h; 330,000 compounds, 1.3% hits; AID 504466, 2011; Potency, µM (doses to about 46 µM), without a hit: top-dose activity change, positive = activation, most hits filed as activators; also: % of control where 0% means no effect; nearly all actives have a fitted effect of over 60% in size
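ELG1-luciferase HEK293T cells, 2,000/well; compound pinned in; 16 hr, 37 °C, 5% CO2; ONE-Glo, 30 min RT; luminescence on CCD imager.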
FLuc counter: qHTS profiling assay for firefly luciferase inhibitor/activator using purifed enzyme and Km concentrations of substrates (counterscreen for miR-21 project); AID 588342, 2011; Potency, µM (titrated, usually from 57.5 µM), without a hit: top-dose activity change, negative = inhibition, most hits filed as inhibitors; Luciferin 4-monooxygenase (Photinus pyralis), P08659; purified FLuc, Km substrates, luminescence inhibition; 360,000 compounds, 6.9% hits;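 also: plate controls were vehicle for no effect and reference inhibitor for full effect; nearly all actives have a fitted effect of over 55% in size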
Target sequence (P08659 whole entry, looked up): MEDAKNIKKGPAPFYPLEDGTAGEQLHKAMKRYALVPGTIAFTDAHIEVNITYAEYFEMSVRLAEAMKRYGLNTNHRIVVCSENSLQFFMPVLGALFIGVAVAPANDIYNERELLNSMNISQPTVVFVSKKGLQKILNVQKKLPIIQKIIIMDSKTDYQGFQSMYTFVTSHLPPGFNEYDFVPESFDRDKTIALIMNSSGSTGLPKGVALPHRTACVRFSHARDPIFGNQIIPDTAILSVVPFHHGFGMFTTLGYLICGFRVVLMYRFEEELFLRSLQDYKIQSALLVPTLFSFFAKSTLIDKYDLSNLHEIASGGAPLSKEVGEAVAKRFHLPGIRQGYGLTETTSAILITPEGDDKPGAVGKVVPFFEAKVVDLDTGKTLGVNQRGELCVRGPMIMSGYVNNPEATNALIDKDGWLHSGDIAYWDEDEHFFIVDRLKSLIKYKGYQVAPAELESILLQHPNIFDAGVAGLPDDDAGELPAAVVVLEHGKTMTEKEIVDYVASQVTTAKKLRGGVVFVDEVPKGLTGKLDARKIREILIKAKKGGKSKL
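Biochemical qHTS of compounds, final roughly 60 µM downward over six points, against 10 nM purified firefly luciferase using Km concentrations of substrates (10 uM D-luciferin, 10 uM ATP) in Tris acetate pH 7.5 buffer; luminescence output.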
Luc counter: Counterscreen for Luciferase (Kinase-Glo TM) Inhibition; Luciferin 4-monooxygenase (Photuris pensylvanica), Q27757; Kinase-Glo luciferase, ATP luminescence, 8 min; Potency, µM (doses to about 38.3 µM), for inactives: top-dose activity change, negative = inhibition, most hits filed as inhibitors; 200,000 compounds, 0.28% hits; also: % is scaled to controls: 0 for no effect and ±100 for the full control effect; nearly all actives have a fitted effect of over 60% in size
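Recombinant Kinase-Glo luciferase, 10 uM ATP (linear range), luciferin; imidazole pH 7.2 / KCl / MgCl2 / Tween / BSA buffer; 8 min RT; luminescence.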
SMN2 splice up: qHTS Assay for Enhancers of SMN2 Splice Variant Expression | 210,000 compounds, 2.8% hits | HEK293 SMN2-luciferase splicing reporter, luminescence, 30-36 h | AID 1458, 2008 | Potency, µM (series often up to 46.1 µM), for the others: top-dose activity change, positive = activation, hits mostly activators; also: % of control where 0% means no effect; nearly all actives have a fitted effect of over 55% in size
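HEK293 cells carry an SMN2 […]–luciferase reporter in which exon 7 inclusion puts luciferase in frame. Cells were plated 10-12 h before compound addition, then incubated 30-36 h at 37C. ONE-Glo luminescence was read; sodium butyrate at 4.5 mM final served as control.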
* = called active by the depositor; [ ] = dose if it differs, or a comment. An excerpt weighted towards active compounds, which were near 7.3% of everything screened. Calls follow the shape of the dose curve; as a rule, active = well fitted curve in the direction sought with a large enough effect; inconclusive = small, poorly fitted or top-dose-only effect, or another doubt; inactive = no such curve, though single readings can be large; an effect the other way counts as inactive or inconclusive. Potency is read from the fitted curve at half-maximal effect.

How did Cc1ccnc(NC(=O)CNC(=O)c2cccs2)c1 do in these assays?
Rab9 prom act: -3.9%; NPC1 prom act: 2.2%; ELG1 genotoxic: 3.5%; FLuc counter: 0.5%

How did COc1cc(C(=O)NCc2ccccc2)ccc1OC(F)F do in these assays?
Rab9 prom act: -4.6%; NPC1 prom act: 6.0%; ELG1 genotoxic: -3.9%; FLuc counter: -4.7%

Results for O=C(NC(C(=O)N/N=C/c1c2ccccc2cc2ccccc12)c1n[nH]c(=O)c2ccccc12)c1ccccc1 (stereo not drawn) ?
Rab9 prom act: 8.3%; NPC1 prom act: -0.3%; ELG1 genotoxic: -2.6%; FLuc counter: 1.4%

What do the screens show for `COc1cc(/C=N/Nc2ccc(C(=O)O)cc2)cc(OC)c1OC`?
Rab9 prom act: 2µM*; NPC1 prom act: 1.58µM*; ELG1 genotoxic: 16.4µM*; FLuc counter: 10.7µM*

What do the screens show for `O=C(Nc1ccc(C(F)(F)F)cc1)c1ccccc1Br`?
Rab9 prom act: 28.4%; NPC1 prom act: 21.6%; ELG1 genotoxic: 9.3%; FLuc counter: inconclusive; Luc counter: 0.8%; SMN2 splice up: inconclusive

Results for Cc1ccc(OCCn2ncc3ccccc3c2=O)c(C)c1 ?
Rab9 prom act: 12.5%; NPC1 prom act: 5.0%; ELG1 genotoxic: 5.0%; FLuc counter: -16.4%

How did Cc1ccc(/C=C(\C#N)C(=O)NCC2CCCO2)o1 (stereo not drawn) do in these assays?
Rab9 prom act: 17.0%; NPC1 prom act: 12.6%; ELG1 genotoxic: 12.1%; FLuc counter: -15.2%; Luc counter: 1.4%; SMN2 splice up: inconclusive

How did O=C(C[n+]1ccccc1)c1ccc(Cl)cc1 do in these assays?
Rab9 prom act: -5.0%; NPC1 prom act: 1.9%; ELG1 genotoxic: 0.6%; FLuc counter: 2.9%

Results for Cc1ccc(N(CC(=O)Nc2ccc(-c3nc4ccc(C)cc4s3)cc2)S(C)(=O)=O)cc1 ?
Rab9 prom act: inconclusive; NPC1 prom act: inconclusive; ELG1 genotoxic: inconclusive; FLuc counter: 7.57µM*; Luc counter: -7.4%; SMN2 splice up: 36.9%

Results for Cc1ccccc1NC(=O)CCN1CCN(C/C=C/c2ccccc2)CC1 ?
Rab9 prom act: 3.8%; NPC1 prom act: -2.5%; ELG1 genotoxic: -3.5%; FLuc counter: 1.0%; Luc counter: 12.9%; SMN2 splice up: -17.1%

Results for COc1ccc(/C=C/C(=O)OCC(=O)Nc2ccc(OC)c(S(=O)(=O)N3CCCCC3)c2)cc1 ?
Rab9 prom act: -3.5%; NPC1 prom act: -2.2%; ELG1 genotoxic: -0.1%; FLuc counter: 6.01µM*; Luc counter: 4.0%; SMN2 splice up: 11.0%

What do the screens show for `COc1ccc(NC2CS(=O)(=O)CC2OC(=O)c2ccc(F)cc2)cc1` (stereo not drawn)?
Rab9 prom act: -6.1%; NPC1 prom act: 0.1%; ELG1 genotoxic: -0.5%; FLuc counter: -0.2%; Luc counter: 6.4%; SMN2 splice up: -8.1%

Results for O=[N+]([O-])c1cccc(/C=N/Nc2nc(NCc3ccccc3)nc(N3CCOCC3)n2)c1 ?
Rab9 prom act: 0.7%; NPC1 prom act: -0.8%; ELG1 genotoxic: 13.4%; FLuc counter: -1.2%; Luc counter: 0.7%; SMN2 splice up: 11.9%

Results for O=C(N/N=C/c1cccs1)c1cccc2cc[nH]c12 ?
Rab9 prom act: inconclusive; NPC1 prom act: inconclusive; ELG1 genotoxic: -8.2%; FLuc counter: 23.9µM*; Luc counter: -0.1%; SMN2 splice up: -18.5%

How did COc1ccc(Nc2nn(-c3ccc(OC(F)(F)F)cc3)nc2C(C)=O)cc1 do in these assays?
FLuc counter: -0.4%; SMN2 splice up: -8.2%

What do the screens show for `Cc1ccc2nc(C)cc(N/N=C/c3ccccc3O)c2c1`?
Rab9 prom act: 10.9%; NPC1 prom act: 22.3%; ELG1 genotoxic: 7.8%; FLuc counter: -1.7%

What do the screens show for `O=C(CSc1nnc(-c2ccncc2)o1)Nc1cc(F)ccc1F`?
Rab9 prom act: 2.82µM*; NPC1 prom act: 2.82µM*; ELG1 genotoxic: inconclusive; FLuc counter: -21.5%
